Shown are actives, neighbours in structure and some others; about 21% of the full set was active somewhere.
IL-1B inflam inh = qHTS for Inhibitors of Inflammasome Signaling: IL-1-beta AlphaLISA Primary Screen; activity change, % at 57.5 µM; 360,000 tested, 4.7% active; THP-1 LPS/ATP IL-1B secretion, AlphaLISA, 16 h; active compounds read low; in the data active means activity change below about -50%; inconclusive means mostly about -30% to -49%
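Secreted IL-1B measured by AlphaLISA bead assay after 16 h compound exposure of THP-1 cells; compounds (final up to 57.5 uM) added 1 h before LPS (250 ng/mL) and ATP (1.25 mM) stimulation; lower signal means less secretion.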
TDP1 cell CPT = qHTS for Inhibitors of human tyrosyl-DNA phosphodiesterase 1 (TDP1): qHTS in cells in presence of CPT | chicken DT40 Tdp1-/-;hTDP1 cells + 20 nM CPT, ATP luminescence, 48 h | 420,000 tested, 12% active | Potency, µM (series often up to 46.2 µM), hits mostly inhibitors | AID 686979, 2013; further: nearly all actives have a fitted effect of over 55% in size
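Chicken DT40 Tdp1-/- cells complemented with human TDP1, 400 cells/well, exposed to compounds plus 20 nM camptothecin for at least 48 h at 37 C; viability read as ATP content by CellTiter-Glo luminescence.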
ELG1 repair inh = qHTS screen for small molecules that inhibit ELG1-dependent DNA repair in human embryonic kidney (HEK293T) cells expressing luciferase-tagged ELG1; HEK293T ELG1-luciferase reporter, luminescence, 16 h; DNA damage induced by 5-fluorouridine; Potency, µM (doses to about 46.1 µM), actives largely listed as inhibitors; 330,000 tested, 2.3% active; AID 504467, 2011; further: nearly all actives have a fitted effect of over 55% in size
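In this reporter screen, reduction of luminescence relative to DMSO vehicle indicated activity. Compounds and 5-fluorouridine were added together to 2,000 cells per well, incubated for 16 hr at 37 °C, then developed with ONE-Glo.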
VP16 counter = VP16 counterscreen qHTS for inhibitors of ROR gamma transcriptional activity; Drosophila S2 Gal4-VP16 UAS-luciferase, luminescence, 20 h; Potency, µM (top dose mostly 53.6 µM), hits mostly inhibitors; 310,000 tested, 3.5% active;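 further: Gal4-VP16 expression switched on by copper sulfate through the metallothionein promoter; nearly all actives have a fitted effect of over 50% in size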
RORg inh = qHTS for inhibitors of ROR gamma transcriptional activity; Drosophila S2 Gal4-RORgamma UAS-luciferase reporter, 20 h; Potency, µM (titrated, usually from 53.6 µM), usual class: inhibitors; 310,000 tested, 5.4% active; further: nearly all actives have a fitted effect of over 60% in size
Target sequence (P51450 whole entry, looked up, the tested form may be a part): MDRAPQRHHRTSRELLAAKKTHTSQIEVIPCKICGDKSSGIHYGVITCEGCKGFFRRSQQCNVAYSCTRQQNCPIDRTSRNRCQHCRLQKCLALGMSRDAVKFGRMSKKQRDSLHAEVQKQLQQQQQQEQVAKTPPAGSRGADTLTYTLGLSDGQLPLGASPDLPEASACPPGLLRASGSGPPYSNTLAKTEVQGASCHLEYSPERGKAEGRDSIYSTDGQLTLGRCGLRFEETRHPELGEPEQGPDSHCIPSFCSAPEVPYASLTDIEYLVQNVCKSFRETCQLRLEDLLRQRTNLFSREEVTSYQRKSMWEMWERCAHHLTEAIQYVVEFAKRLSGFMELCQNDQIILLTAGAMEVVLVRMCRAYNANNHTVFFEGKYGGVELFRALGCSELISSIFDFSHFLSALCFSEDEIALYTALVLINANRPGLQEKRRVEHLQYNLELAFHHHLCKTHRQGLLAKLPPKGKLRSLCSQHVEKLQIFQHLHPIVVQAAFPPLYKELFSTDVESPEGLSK
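Schneider cells (Drosophila), stable Gal4 DBD–ROR gamma + UAS-luc; 1 hr cmpd preincubation; Cu2+ induction 700 uM final; 20 hr ambient; luminescence.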
TDP1 cell noCPT = qHTS for Inhibitors of human tyrosyl-DNA phosphodiesterase 1 (TDP1): qHTS in cells in absence of CPT | DT40 Tdp1-/- hTDP1 cells, no CPT, ATP luminescence, 48 h | Potency, µM (top dose mostly 46.2 µM), usual class: inhibitors | 420,000 tested, 15% active | AID 686978, 2013; further: nearly all actives have a fitted effect of over 55% in size
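Luminescent ATP content (CellTiter-Glo) served as the growth readout. Knockout chicken DT40 cells expressing human TDP1 were exposed to compounds without camptothecin for a minimum 48 hr at 37 °C.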
Hits are given with their value; 0 = inactive; ? = inconclusive; - = no result given; [ ] = dose if it differs, or a comment. Unless noted, the call rests on the fitted dose curve; in most records, active means well fitted curve in the direction sought with a large enough effect; inconclusive means small, poorly fitted or top-dose-only effect, or another doubt; inactive means no such curve, though single readings can be large; an effect the other way counts as inactive or inconclusive.

SMILES	IL-1B inflam inh	TDP1 cell CPT	ELG1 repair inh	VP16 counter	RORg inh	TDP1 cell noCPT
CCOC(=O)[C@]12CCCC=C1N(Cc1cccc3ccccc13)C(=O)[C@H](CC(=O)NCC1CCCCC1)C2	0	?	-	-	-	23µM
Cc1ccc(C)c(N2CCN(c3cnn(-c4nc5ccccc5s4)c(=O)c3Cl)CC2)c1	0	9.2µM	?	0	0	9.2µM
O=C(OCc1cn([C@@H]2C[C@H](c3ccccc3)N(Cc3cccs3)C[C@H]2O)nn1)c1ccccc1	0	0	-	-	-	0
COc1ccc(NC(=S)N(CCCN2CCC(C)CC2)Cc2cccs2)cc1	-51	0	?	0	0	?
CCCn1nnc(NC(=S)NC(=O)/C=C/c2ccc(Cl)cc2)n1	0	0	0	0	5.01µM	0
Cc1ccc2c(=O)cc(C(=O)Nc3ccc(S(=O)(=O)N4CCCCCC4)cc3)oc2c1	-	0	-	-	-	0
CN1CCN(c2ccc(NC(=O)c3cccc(OCc4ccccc4)c3)cc2)CC1	0	23µM	?	-	0[0.365 µM]	23µM
CCCCN(C(=O)c1cc2ccccc2o1)c1c(N)n(CCCC)c(=O)[nH]c1=O	0	0	0	-	-	0
COCCN1C(=O)CN(S(C)(=O)=O)CC1(C)C(=O)NC(C)C (centres undefined)	0	0	-	-	-	0
CCOP(=O)(c1ccccc1)c1nc(-c2ccccc2C)oc1NCc1ccccc1 (centres undefined)	0	?	0	0	0	23µM
CN(Cc1ccccc1)c1nc(CN2CCOCC2)nc2scc(-c3ccccc3)c12	0	?	?	?	10µM	16.4µM
CC1Cc2ccccc2N1C(=O)COC(=O)CSc1ccc(F)cc1 (centres undefined)	0	0	0	-	-	0
Cn1/c(=N/NC(=O)c2cccc(OC(F)F)c2)sc2ccccc21	0	?	0	14.1µM	10µM	0
C[C@@H]1CN([C@H](C)CO)C(=O)CCCn2cc(nn2)CO[C@H]1CN(C)C(=O)Nc1ccc2c(c1)OCCO2	0	0	-	-	-	0
Cc1sc2ncnc(N3CCC(C(=O)N4CC(C)SC4=Nc4ccc(Cl)cc4)CC3)c2c1C (centres undefined)	0	?	-	-	-	?
O=c1c2cc(Br)ccc2[nH]c(=S)n1Cc1cccnc1	0	0	0	?	1.1µM	0
Cc1cccc(C(=O)NNC(=O)C23CC4CC(CC(C4)C2)C3)c1O	0	?	0	?	6.31µM	?
CCN(CC)c1ccc2nc3c4ccccc4c(=O)cc-3oc2c1	0	0	?	0	0	0
CCc1ccc(CNC(=O)c2ccc3c(c2)c(C)c(C)n3Cc2ccccc2)cc1	-	18.4µM	-	-	-	?
O=C(Cn1nnc(-c2ccccc2Cl)n1)NCc1ccc2c(c1)OCO2	0	0	0	0	0	0
COC(=O)CSc1nc2ccc(C)cc2[nH]1	0	0	0	0	0	0
CSc1ccc(CCNC(=O)CCc2c(C)nc3ncnn3c2C)cc1	-	0	-	-	-	0
COc1ccc(N(C(=O)c2cccc(C)c2)S(=O)(=O)c2ccc(C)cc2)cc1	-	18µM	-	-	-	?
CCc1ccc(OCCSc2nc(-c3cccc(C)c3)nc3cc(=O)[nH]n23)cc1	-	23µM	-	-	-	?
CCCc1c(C)nc2ccccc2c1SCCC#N	0	?	23µM	0	0	?
SMILES	IL-1B inflam inh	TDP1 cell CPT	ELG1 repair inh	VP16 counter	RORg inh	TDP1 cell noCPT
COc1cc2c(C(=O)N3CCN(c4cccc(C(F)(F)F)c4)CC3)cn(CC(C)C)c(=O)c2cc1OC	-	16.4µM	-	-	-	18.4µM
O=C(NCCCN1CCN(CCCNC(=O)c2cc([N+](=O)[O-])ccc2Cl)CC1)c1cc([N+](=O)[O-])ccc1Cl	0	0	0	0	0	0
CN(c1ccccc1)S(=O)(=O)c1cccc(C(=O)Nc2cccc(C(=O)NC3CC3)c2)c1	0	?	?	-	-	?
COc1ccccc1NC(=O)Cn1ccn(-c2cccc3ccccc23)c(=O)c1=O	0	?	0	-	-	?
CCCCCCCCn1c(N2CCN(c3cccc(Cl)c3)CC2)nc2c1c(=O)[nH]c(=O)n2C	0	?	?	0	0	?
COc1ccc(Cl)cc1N1CCN(CCNC(=O)Nc2ccccc2C)CC1	-77	0	0	0	0	0
CC(C(=O)NN)c1ccc([N+](=O)[O-])cc1 (centres undefined)	0	0	0	0	0	0
Cc1cccc2cc(CN(Cc3cccs3)S(=O)(=O)c3ccc4c(c3)OCCO4)c(=O)[nH]c12	0	?	?	0	0	23.1µM
CN(CC(=O)O)S(=O)(=O)c1ccc2c(c1)NC(=O)CC(=O)N2	0	0	0	0	0	0
COC(=O)c1ccc2nc(-c3ccc(F)cc3)c(Cc3cccc(Cl)c3)n2c1	0	?	-	-	-	18.4µM
C#CCOCCOCCOCCNc1nc(N2CCN(C(=O)CCCCCCCCCCNC(=O)[C@H](CCCCN)n3cc(C)nn3)CC2)nc(N2CCN(C(=O)CCCCCCCCCCNC(=O)[C@H](CCCN=C(N)N)n3cc(C[C@@H](C)CC)nn3)CC2)n1	-101.7	23.1µM	?	-	-	11.6µM
CCC(=O)c1ccccc1OCCCN1CCC(Cc2ccccc2)CC1	-89.0	?	0	-	-	?
CC(C)(C)OC(=O)[C@H](Cc1ccccc1)NC(=O)c1nc[nH]c1C(=O)N1CCN(c2ccccc2)CC1	0	?	0	?	0	?
COc1ccc(-c2nc3c(Cl)cc(C(F)(F)F)cn3c2Cc2ccsc2)cc1OC	0	?	-	-	-	?
CC(C)CCCC(C)NC(C)C (centres undefined)	-	0	-	0	0	0
C#CC(CC)(CC)NC(=O)NC1CCCCC1	0	0	0	0	0	0
C#CCNC(=O)C[C@@H]1C[C@@]2(C(=O)OC)CC(C)(C)CC=C2N(Cc2cccc3ccccc23)C1=O	0	16µM	-	-	-	18µM
N#Cc1ccc(-c2nc3c4ccccc4ccn3c2Cc2ccsc2)cc1	0	13µM	-	-	-	13µM
CCOc1ccc2nc(N(CCN(C)C)C(=O)/C=C/c3cccs3)sc2c1	-71.3	?	0	0	0	23.1µM
CCCCC(=O)NC(=S)Nc1ccccc1C(=O)Nc1ccccc1	0	0	0	0	0	0
CCC(=O)NC(Nc1sc2c(c1C(=O)OC)CCC2)C(Cl)(Cl)Cl (centres undefined)	0	15µM	?	0	0[10 µM]	15µM
C=CCn1c(=O)c2ccccc2n2c(=S)[nH]nc12	0	0	0	0	0	0
CCCn1c(-c2ccc(F)cc2)nc2c(NC(C)CCCN(CC)CC)nc(C)nc21 (centres undefined)	-	-	-	0	0	-
O=C1NC(=S)S/C1=C\c1ccc(SCc2ccco2)o1	0	18.4µM	0	?	0	?
O=C(NCCc1ccccc1)c1ccc2c(c1)N(Cc1ccc(Cl)cc1)C(=O)c1ccccc1S2(=O)=O	-	15µM	-	-	-	23µM
